TLR4 MyD88 comp – inhibitors of TLR4-MyD88 association in cells, primary screen, cell-based, HeLa CL3-4, BLA complementation, FRET ratio; Toll-like receptor 4 (Homo sapiens) + Myeloid differentiation primary response protein …; HeLa CL3-4 TLR4/MyD88 BLA complementation; inhibition, % at 8.4 µM; 200,000 tested, 0.18% active; AID 861, 2007; in the data active = inhibition above about 25%
IDE cell inh – human IDE inhibitors in live cells, primary screen, fluorescence polarization, HEK cells, FAbetaB substrate; inhibition, % at 5.59 µM; 320,000 tested, 0.41% active; FAbetaB cleavage; AID 434962, 2010; Insulin-degrading enzyme (Homo sapiens), P14735;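 active = percent inhibition above the average of all tested compounds plus 3 SD, set per screening campaign, cut at about 16% in these data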;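 also: IDE supplied by intact live HEK cells; FP after avidin binding of uncleaved biotin substrate so inhibition keeps polarization high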
NOD2 RIPK2 PPI – NOD2-RIPK2 binding disruptors in cells, primary screen, fluorescence, CHO cells, BLA complementation; CCF4 ratio; inhibition, % at 4.98 µM; 360,000 tested, 0.38% active; AID 624267, 2012; in the data active = inhibition above about 21%
IDE cell activ – human IDE activators in live cells, primary screen, fluorescence polarization, HEK cells, FAbeta-B substrate; Insulin-degrading enzyme (Homo sapiens), P14735; FAbeta-B cleavage; 0% vehicle, 100% cell-free pure enzyme wells; activation, % at 5.96 µM; 340,000 tested, 0.073% active; AID 493087, 2011;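 active = activation above the mean of all tested compounds plus 3 SD, set per screening campaign, cut at about 17% in these data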
TLR9-MyD88 inh – inhibitors of TLR9-MyD88 association in cells, primary screen, cell-based, CHO, BLA complementation, fluorescence. Toll-like receptor 9 (Homo sapiens) + Myeloid differentiation primary response protein …. CCF4 FRET ratio. inhibition, % at 4.98 µM. 340,000 tested, 0.21% active. AID 504734, 2011;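 active = inhibition above the mean over all tested compounds plus 3 SD, cut at about 21% in these data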
Target sequence (Q99836 whole entry, looked up): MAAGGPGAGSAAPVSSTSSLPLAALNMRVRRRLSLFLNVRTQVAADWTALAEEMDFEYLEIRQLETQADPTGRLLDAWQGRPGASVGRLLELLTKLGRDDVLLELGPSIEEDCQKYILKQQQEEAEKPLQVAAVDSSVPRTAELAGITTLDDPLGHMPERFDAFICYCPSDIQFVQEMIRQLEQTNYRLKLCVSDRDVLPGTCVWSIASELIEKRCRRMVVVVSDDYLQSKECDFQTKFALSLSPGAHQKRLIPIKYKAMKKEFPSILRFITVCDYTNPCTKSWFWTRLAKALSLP
Target sequence (Q9NR96 whole entry, looked up): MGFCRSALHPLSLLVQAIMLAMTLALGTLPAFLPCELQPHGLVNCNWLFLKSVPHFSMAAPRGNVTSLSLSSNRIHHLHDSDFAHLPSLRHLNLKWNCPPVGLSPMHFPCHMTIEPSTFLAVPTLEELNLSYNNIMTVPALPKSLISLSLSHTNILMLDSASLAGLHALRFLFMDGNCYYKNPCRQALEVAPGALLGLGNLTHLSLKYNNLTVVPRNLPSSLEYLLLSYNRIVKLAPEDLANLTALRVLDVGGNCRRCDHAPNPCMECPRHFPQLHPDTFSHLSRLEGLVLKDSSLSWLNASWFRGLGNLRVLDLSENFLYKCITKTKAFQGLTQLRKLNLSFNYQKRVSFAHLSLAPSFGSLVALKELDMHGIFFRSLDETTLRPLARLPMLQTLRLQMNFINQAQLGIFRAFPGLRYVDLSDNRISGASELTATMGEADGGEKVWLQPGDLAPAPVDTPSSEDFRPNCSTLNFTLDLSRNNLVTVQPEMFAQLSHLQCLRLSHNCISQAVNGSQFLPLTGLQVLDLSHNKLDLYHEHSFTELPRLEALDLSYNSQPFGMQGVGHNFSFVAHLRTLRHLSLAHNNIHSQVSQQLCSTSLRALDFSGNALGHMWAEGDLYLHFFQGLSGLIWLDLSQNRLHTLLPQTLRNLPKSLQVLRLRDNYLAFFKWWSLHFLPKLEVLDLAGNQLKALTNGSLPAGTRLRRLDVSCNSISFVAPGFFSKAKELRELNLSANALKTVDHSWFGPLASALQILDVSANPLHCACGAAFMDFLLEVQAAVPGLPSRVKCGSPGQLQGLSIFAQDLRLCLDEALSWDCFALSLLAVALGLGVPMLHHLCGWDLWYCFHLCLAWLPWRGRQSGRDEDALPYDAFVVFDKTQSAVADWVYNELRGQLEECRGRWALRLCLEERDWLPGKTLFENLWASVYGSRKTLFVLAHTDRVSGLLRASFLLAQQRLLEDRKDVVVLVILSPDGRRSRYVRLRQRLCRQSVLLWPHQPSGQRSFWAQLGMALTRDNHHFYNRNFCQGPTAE
IDE inh confirm – human IDE inhibitors in live cells, confirmation, fluorescence polarization, HEK cells, FAbetaB substrate; shares compounds with IDE cell inh; FAbetaB cleavage; inhibition, % at 5.59 µM; 1,200 tested, 51% active; AID 435028, 2010;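 active = mean inhibition across triplicate wells above the cutoff set by the earlier primary insulin-degrading enzyme screen, cut at about 16% in these data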
HEK293 tox – cytotoxicity in HEK cells, cytotoxicity control for IDE inhibitor project, cell-based, luminescence; 1,200 tested, 28% active; HEK293 cytotoxicity, ATP luminescence; shares compounds with IDE cell inh; inhibition, % at 5.59 µM; in the data active = inhibition above about 22%
Of the large screens only hits and unclear results are named; the others gave an inactive call (follow-up assays come after a bar, where shown). An excerpt weighted towards active compounds, which were near 0.87% of everything screened.

COc1cc(/C=C(/C#N)c2nc3ccccc3[nH]2)ccc1OC(=O)c1ccco1	IDE cell inh 67.3 | IDE inh confirm 142.3 | HEK293 tox inactive
COc1ccccc1S(=O)(=O)N(C)C[C@H]1OCc2cnnn2CCCC(=O)N([C@@H](C)CO)C[C@@H]1C	none (no result: TLR4 MyD88 comp, IDE cell inh, IDE cell activ)
O=c1/c(=C\c2ccc(O)cc2)sc2n1C(c1ccccc1)C(c1ccccc1)=NN=2 (configuration not stated)	IDE cell inh 19.3 | IDE inh confirm 141.3 | HEK293 tox inactive
CCc1c(C)sc(NC(=O)c2ccoc2C)c1C(N)=O	none (no result: TLR4 MyD88 comp)
Cc1c(O)c2c3c(cccc3c1O)C(=O)N(c1ccccc1)C2=O	IDE cell inh 60.3 | IDE inh confirm 86.6 | HEK293 tox inactive
CCN1CCN(Cc2c(O)ccc3c(=O)c(-c4ccccc4OC)coc23)CC1	none
O=C1COc2ccc(S(=O)(=O)N3CCC(C(=O)NCc4ccccc4)CC3)cc2N1	none (no result: TLR4 MyD88 comp)
COc1ccc(NC(=O)/C(C#N)=C/c2ccc(Br)o2)cc1	none
Cc1c(C(=O)C(=O)N2CC=C(c3ccccc3)CC2)c2ccccc2n1C	IDE cell inh 16 | IDE inh confirm inactive | HEK293 tox 55
COC(=O)c1ccc2nc(-c3ccco3)c(Cc3ccccc3C(F)(F)F)n2c1	none (no result: TLR4 MyD88 comp, IDE cell inh, IDE cell activ, TLR9-MyD88 inh)
CC(=O)Oc1c(Cl)cc(Cl)cc1/C=C/c1ccc2ccccc2n1	IDE cell inh 45.1 | IDE inh confirm 68.0 | HEK293 tox inactive
CCCN(CCC)Cc1cc(=O)oc2cc(C)c(Cl)cc12	none (no result: TLR4 MyD88 comp, IDE cell inh, IDE cell activ, TLR9-MyD88 inh)
C=C1C(=O)CC2=C1[C@](Cc1ccc(F)cc1)(C(=O)OC)N(C(=O)c1ccccc1)C2	none (no result: TLR4 MyD88 comp, IDE cell inh, IDE cell activ, TLR9-MyD88 inh)
CC(c1nc2ccccc2c(=O)[nH]1)N1CCCN(S(=O)(=O)c2ccc(F)cc2)CC1 (configuration not stated)	none (no result: TLR4 MyD88 comp)
COc1cc(C(=O)OCC(=O)Nc2ccc3c(c2)OC(F)(F)O3)ccc1OCc1c(C)noc1C	IDE cell inh 17 | IDE inh confirm inactive | HEK293 tox inactive
CC1=CC(C)(C)Nc2ccc(OC(=O)c3ccco3)cc21	IDE cell inh 50.3 | IDE inh confirm 42.3 | HEK293 tox 119.7
CN1CCS/C1=C/C=C1/SC(=S)N(Cc2ccccc2)C1=O	IDE cell inh 105 | IDE inh confirm 82 | HEK293 tox inactive
COc1ccc(NC(=O)/C(C#N)=C\c2ccc(N3CCOCC3)o2)cc1	IDE cell inh 126.1 | IDE inh confirm 144.6 | HEK293 tox inactive
CC(=O)Nc1cccc(C(=O)N/N=C/c2cccnc2)c1	none
COc1cc(NC(=S)NC(=O)c2ccccc2F)ccc1NC(=O)c1ccco1	none
CC1=CC(C)(C)Nc2ccc(OC(=O)CN3C(=O)CCC3=O)cc21	IDE cell inh 26.5 | IDE inh confirm 32.2 | HEK293 tox 91.8
CCC1CCCCN1C(=O)CSc1nc(N)cc(N)n1 (configuration not stated)	none
O=C(NCc1ccccn1)c1cc(-c2ccc(Cl)cc2)oc1C(F)(F)F	IDE cell inh 16.5 (no result: TLR4 MyD88 comp, IDE cell activ, TLR9-MyD88 inh) | IDE inh confirm inactive | HEK293 tox inactive
C=CCn1c(-c2ccccc2)c[nH]c1=S	none
CNC(=S)N1N=C(c2ccc(Br)cc2)CC1c1ccc(Br)cc1 (configuration not stated)	none
COc1cc(/C=C/C(=O)O)cc(S(=O)(=O)Nc2cc(S(=O)(=O)N3CCCCC3)ccc2Cl)c1OC	none (no result: TLR4 MyD88 comp, IDE cell inh, IDE cell activ)
COC(=O)c1cc(-c2ccc(NC(C)=O)cc2)nc2ccccc12	none
Oc1cc(-n2cccn2)c(O)cc1-n1cccn1	IDE cell inh 36 (no result: TLR4 MyD88 comp) | IDE inh confirm inactive | HEK293 tox 39
CN1CCN(C(=O)C(=O)c2cn(CC(=O)N3CCCCCC3)c3ccccc23)CC1	none (no result: TLR4 MyD88 comp, IDE cell inh, IDE cell activ)
O=c1c2ccccc2nc(/C=C/c2cccc(Br)c2)n1CCCO	none (no result: TLR4 MyD88 comp)
COc1c(O)ccc(/C=C(\C#N)c2nc3ccccc3[nH]2)c1[N+](=O)[O-]	IDE cell inh 17.3 | IDE inh confirm inactive | HEK293 tox inactive
C#CCOCCOCCOCCNc1nc(N2CCN(C(=O)Cn3cc(CCCCN)nn3)CC2)nc(N2CCN(C(=O)Cn3cc(CC(C)O)nn3)CC2)n1 (configuration not stated)	none
CCc1ccc(C(=O)N/N=C/c2ccc(Cl)cc2Cl)nc1	IDE cell inh 18 (no result: NOD2 RIPK2 PPI, IDE cell activ, TLR9-MyD88 inh) | IDE inh confirm inactive | HEK293 tox inactive
CN(CC(=O)Nc1ccccc1Cl)C(=O)COC(=O)c1cc(S(=O)(=O)N(C)C)ccc1N1CCCC1	none (no result: TLR4 MyD88 comp)
COc1cc(/C=C2\SC(=Nc3ccc(O)cc3)NC2=O)cc(OC)c1O	IDE cell inh 128 | IDE inh confirm 152 | HEK293 tox inactive
CCN1CCC2(CC1)C(C#N)=C(N)Oc1c2sc2nc(C)cc(C)c12	IDE cell inh 35.1 | IDE inh confirm inactive | HEK293 tox inactive
C#CCN1C(=O)S/C(=C/c2cc(C)n(CC)c2C)C1=O	none
O=C(CSCC(=O)N1CCCCC1)Nc1nc(-c2ccccc2)c(-c2ccccc2)s1	none
Cc1ccc(N2C(=O)[C@@H]3C(C(=O)C(c4ccccc4)c4ccccc4)=NN[C@@H]3C2=O)cc1	none
CN(C)S(=O)(=O)c1ccc2c(c1)C(=O)c1cc(S(=O)(=O)N(C)C)ccc1CC2	none (no result: TLR4 MyD88 comp)
CCn1c(SCC(=O)Nc2nc(-c3ccc(C)cc3)cs2)nnc1-c1ccccc1O	none
Cn1c(/C=C/c2cccc(Br)c2)nc2ccccc2c1=O	IDE cell inh 19.0 (no result: TLR4 MyD88 comp) | IDE inh confirm inactive | HEK293 tox inactive
CCCCN1C(=O)/C(=C/C=C2\SCCN2C)SC1=S	none (no result: IDE cell inh)
O=c1[nH]c2cc(Br)cnc2nc1/C=C(\O)c1ccc(F)cc1	IDE cell inh 25.5 | IDE inh confirm 65.4 | HEK293 tox inactive
CC(CNS(=O)(=O)c1ccccc1)(c1ccccc1)N1CCCCC1 (configuration not stated)	none (no result: TLR4 MyD88 comp)
COc1ccc(-c2cc(-c3ccc(OC)c(OC)c3)n[nH]2)c(O)c1	IDE cell inh 17.4 | IDE inh confirm inactive | HEK293 tox inactive
CCCNC(=O)Cn1sc2nc(C)cc(C)c2c1=O	IDE cell inh 40.1 (no result: TLR4 MyD88 comp) | IDE inh confirm inactive | HEK293 tox 41.6
CC(Oc1ccc2c3c(c(=O)oc2c1)CCCC3)C(=O)NCc1ccncc1 (configuration not stated)	IDE cell inh 24 (no result: TLR4 MyD88 comp) | IDE inh confirm 17 | HEK293 tox inactive
Cc1cc(C)c2nc(/N=C(\N)NC(=O)c3ccccc3)nc(C)c2c1	IDE cell inh 16.8 (no result: TLR4 MyD88 comp) | IDE inh confirm inactive | HEK293 tox inactive
COc1cc(/C=C(\C#N)c2nc3ccccc3n2C)cc(OC)c1O	IDE cell inh 165.6 | IDE inh confirm 26.3 | HEK293 tox inactive

Compound activity deposited in PubChem BioAssay by The Scripps Research Institute Molecular Screening Center.
